# LASV entry inh: blocks Lassa virus binding to or entry into cells; 300,000 compounds, 1.2% hits; Lassa virus pseudotype entry inhibition, cell reporter; Potency, µM (doses to about 37.9 µM), actives largely listed as inhibitors; calls by dose curve; tested in HEK293 cells; note: nearly all actives have a fitted effect of over 50% in size
# FMDV antiviral: blocks foot and mouth disease virus | FMDV antiviral cell-based qHTS | Potency, µM (titrated, usually from 57.9 µM), usual class: inhibitors | 410,000 compounds, 1.2% hits | AID 1159524; calls by dose curve; tested in HEK293T cells; note: read-out not given here; nearly all actives have a fitted effect of over 45% in size
# VACV Venus inh: inhibitors of vaccinia virus (Venus reporter). Vaccinia virus Venus reporter expression, fluorescence. Potency, µM (titrated, usually from 36.5 µM), usual class: inhibitors. 330,000 compounds, 0.46% hits; calls by dose curve; tested in A549 cells; note: nearly all actives have a fitted effect of over 30% in size
# Marburg entry inh: blocks Marburg virus binding to or entry into cells; Marburg virus pseudotyped entry inhibition, cell reporter; Potency, µM (top dose mostly 37.8 µM), hits mostly inhibitors; 300,000 compounds, 1.8% hits; calls by dose curve; tested in HEK293 cells
# Vaccinia mCherry: inhibitors of vaccinia virus infection (mCherry reporter signal); AID 720579; 310,000 compounds, 0.63% hits; Potency, µM (top dose mostly 36.5 µM), usual class: inhibitors; Vaccinia virus mCherry reporter infection, fluorescence; calls by dose curve; tested in A549 cells; note: nearly all actives have a fitted effect of over 35% in size
# HCMV inh: inhibitors of human cytomegalovirus; HFF cells, HCMV-luciferase reporter, 72 h; hits give low values; activity change, negative = inhibition, % at 57.5 µM; 410,000 compounds, 4.5% hits; AID 1259415; in the data active = activity change below about -60%; inconclusive = no clear call, values can overlap the other calls; inactive = above about -39%
#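 HFF cells seeded 16 h at 37C, treated with compounds, infected with luciferase-reporter HCMV at MOI 1 PFU/cell; luciferase read at 72 h post infection, normalized to buffer-only and Salinomycin controls.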
# HeLa G2M arrest: causes HeLa cells to arrest in G2/M phase. HeLa cell cycle G2/M arrest, Hoechst DNA content imaging. 25 compounds, 60% hits. shares compounds with Marburg entry inh. Potency, µM, hits mostly inhibitors. AID 2441
# WI-38 tox: toxic to WI-38 fibroblasts in PNC inhibitor counter-screen; 120 tested, under 10 active; Potency, µM (top dose mostly 46.1 µM), most hits filed as inhibitors; AID 2729; shares compounds with Marburg entry inh; WI-38 normal lung fibroblasts, ATPLite luminescence ATP viability, 24 h
# PNC inh conf: confirmation of perinucleolar compartment assembly inhibitors. shares compounds with Marburg entry inh. PC3M PTB-GFP, PNC prevalence imaging, 16 h. Potency, µM (highest dose often 46.1 µM), actives largely listed as inhibitors. 120 compounds, 50% hits
# PC3M caspase: counter-screen for PNC inhibitors: PC3M caspase 3/7 activation; shares compounds with Marburg entry inh; PC3M-GFP caspase 3/7 activation, luminescence, 24 h; activity change, positive = activation, % at 46.1 µM; 120 tested, under 10 active
# A number is an active result; 0 = inactive; ? = inconclusive; - = not tested or not shown; ! = not confirmed by another sample; [ ] = remark or other dose. Sampled rows, rich in hits. Any-hit rate of the full collection: about 6.5%. Unless noted, calls come from the whole dose curve; as a rule, active = well fitted curve in the direction sought with a large enough effect; inconclusive = small, poorly fitted or top-dose-only effect, or another doubt; inactive = no such curve, though single readings can be large; an effect the other way counts as inactive or inconclusive.
SMILES,LASV entry inh,FMDV antiviral,VACV Venus inh,Marburg entry inh,Vaccinia mCherry,HCMV inh,WI-38 tox,PNC inh conf,PC3M caspase,others
COc1cc(/C=N/NC(=O)c2ccc3nc[nH]c3c2)cc(OC)c1OC,0,0,0[7.34 µM],0,0[7.34 µM],-,-,-,-,
CN1C(=O)C(n2ccc3ccccc32)c2cc(Cl)ccc21 (stereo unspecified),-,-,-,-,-,0,-,-,-,
Cc1cc[n+](C2=C([O-])c3ccccc3C(=O)/C2=N\S(=O)(=O)c2cccs2)cc1C,?,0,0,?,0,0,0,?,?,
CCCCN(C(=O)Nc1ccc(Cl)cc1)C1CCN(C(C)=O)CC1,?,0,0,0,0,0,0,0,0,
CC(C)c1ccc(S(=O)(=O)/N=C2/C=C(Sc3ncn[nH]3)C(=O)c3ccccc32)cc1,?,22µM,?,?,11µM,-,0,?,0,
Cc1cc(C)cc(NC(=O)C2CCCN2S(=O)(=O)c2cccc3nsnc23)c1 (stereo unspecified),0,0,0,?,0,0,-,-,-,
C(=N\Nc1nc2ccccc2[nH]1)/c1c[nH]c2ccccc12,?,0,0,?,0,0,-,-,-,
CC(=O)c1c(C)cc(C)c(CSc2nc(C)cc(=O)[nH]2)c1C,0,-,0,?,0,0,0,?,0,
Cc1cc(SCC(=O)O)nc2ccccc12,0,0,0,?,0,0,-,-,-,
CC(C)CNC(=O)CSc1nnc(-c2cccc(S(=O)(=O)N3CCCCC3)c2)o1,0,0,?,0,?,0,0,0,0,
CC1CN(c2ccc(C(F)(F)F)cc2[N+](=O)[O-])CCN1S(C)(=O)=O (stereo unspecified),0,?,0,0,0,0,-,-,-,
CC(C)(C)c1nc(SCC(=O)Nc2nc3c(s2)CCCC3)c2ccccc2n1,1µM,-,0,1µM,?,-61,0,7.1µM,0,
CC(=O)Nc1cccc(Oc2ncnc3scc(-c4ccc(C)cc4)c23)c1,?,?,-,0,-,-66,0,0,0,
CCc1ccccc1NC(=O)[C@@H](c1ccccc1)N1Cc2ccccc2C1=O,0,0,0,?,0,0,-,-,-,
O=C(CSc1nc2c([nH]c3ccccc32)c(=O)n1-c1cccc(C(F)(F)F)c1)N1CCc2ccccc21,0,0,0,-,0,0,-,-,-,
CN1CCN(S(=O)(=O)c2ccc(N(C)Cc3ccc(C(F)(F)F)cc3)c([N+](=O)[O-])c2)CC1,?,?,?,10µM,0,?,-,-,-,
CNS(=O)(=O)c1cccc(C(=O)OCC(=O)c2cc(C)n(-c3ccc4c(c3)OCO4)c2C)c1,0,0,0,0,-,0,-,-,-,
Fc1ccc(Nc2c3c(nc4nncn24)CCC3)cc1,0,0,0,0,0,0,-,-,-,
Cc1cc(SCC(=O)c2cc(C)n(C)c2C)nc2ccccc12,?,0,0,?,0,0,0,?,0,
Cc1cccc(NC(=O)C(c2ccccc2)N2Cc3ccccc3C2=O)c1C (stereo unspecified),0,0,0,-,0,-73.8,-,-,-,
COc1cc(C(=O)Oc2ccccc2/C=N/NC(=O)c2ccc(Cl)cc2)cc(OC)c1OC,11µM,0,?,12µM,?,-99,?,?,0,
Oc1ccc(-c2nc(-c3ccc(F)cc3)c(-c3ccncc3)[nH]2)cc1,?,?,0,5.01µM,0,0,-,-,-,HeLa G2M arrest=?
Cc1cc(C(=O)COc2ccccc2Cl)c(C)n1-c1ccc2c(c1)OCO2,4.11µM,0,0,16.4µM,0,0,0,7.94µM,0,
Nc1cccc2nc3ccccc3cc12,-,0,?,-,0,-,0,?,?,
CCOc1ccccc1CNc1ncnc2onc(-c3ccc(F)cc3)c12,0,?,0,-,0,0,-,-,-,
SMILES,LASV entry inh,FMDV antiviral,VACV Venus inh,Marburg entry inh,Vaccinia mCherry,HCMV inh,WI-38 tox,PNC inh conf,PC3M caspase,others
COc1ccc(C(=O)Nc2nc3c(s2)CCCC3)cc1S(=O)(=O)N1CCCc2ccccc21,?,0,0,?,11µM,-66,0,5µM,0,
COc1ccccc1C(=O)NCCn1cc(SCc2ccc(C)cc2)c2ccccc21,?,?,0,?,0,0,-,-,-,
O=C(Cc1cccs1)Nc1nc2c(s1)CCCC2,2.6µM,0,-,0.58µM,-,-73,0,8.9µM,0,
C=CCOc1ccc(CN(C)c2ccc(S(=O)(=O)N3CCN(C)CC3)cc2[N+](=O)[O-])cc1,?,?,0,?,?,0,-,-,-,
COc1ccc(NC(=O)CN2C(=O)C(C)(C)c3cc(S(=O)(=O)N4CCCCC4)ccc32)cc1Cl,?,0,0,-,0,0,-,-,-,
CCOc1ccc(NC(=O)c2cc3c(n(-c4ccc(OC)cc4)c2=O)CC(C)(C)CC3=O)cc1,?,0,0,?,0,0,-,-,-,
Cc1cc(C)c(NC(=O)C2CCN(c3nn4c(=O)cc(C)nc4s3)CC2)c(C)c1,0,0,0,0,0,0,-,-,-,
C(=C\c1c[nH]c2ccccc12)/c1ccc2ccccc2n1,-,-,0,-,?,-,-,-,-,
Cc1cc(C)cc(-n2ccn(CC(=O)Nc3cc(C)ccc3C)c(=O)c2=O)c1,0,0,0,-,0,0,-,-,-,
CC12CCC(C(=O)NC(c3ccccc3)c3ccccc3)(OC1=O)C2(C)C (stereo unspecified),?,?,-,0,-,0,0,0,0,
COc1ccc(NC(=O)COc2ccc(N(C)S(=O)(=O)c3ccc(C)cc3)cc2)cc1,0,?,0,0,0,0,-,-,-,
CN(C)CCCN1c2ccccc2Sc2ccc(Cl)cc21,23.1µM,?,?,5.62µM,?,-66.1!,-,-,-,HeLa G2M arrest=?
O=c1[nH]cnc2c1C(c1ccccc1[N+](=O)[O-])c1c(nc[nH]c1=O)O2,0,0,-,0,-,0,?,0,0,
Cc1cc(=O)[nH]c(N=N/C(=N/Nc2ccccc2C)c2ccccc2)n1,4µM,0,0,0.79µM,-,-86,0,?,0,
